# Measurements published in ChEMBL document CHEMBL2218924, “A broad activity screen in support of a chemogenomic map for kinase signalling research and drug discovery” (Biochem J, 2013).
# Columns and labels:
# [1] = molecular target: T1, Ephrin type-A receptor 3 (Homo sapiens) (UniProt P29320); details: at 10 µM
# T1 sequence (whole entry): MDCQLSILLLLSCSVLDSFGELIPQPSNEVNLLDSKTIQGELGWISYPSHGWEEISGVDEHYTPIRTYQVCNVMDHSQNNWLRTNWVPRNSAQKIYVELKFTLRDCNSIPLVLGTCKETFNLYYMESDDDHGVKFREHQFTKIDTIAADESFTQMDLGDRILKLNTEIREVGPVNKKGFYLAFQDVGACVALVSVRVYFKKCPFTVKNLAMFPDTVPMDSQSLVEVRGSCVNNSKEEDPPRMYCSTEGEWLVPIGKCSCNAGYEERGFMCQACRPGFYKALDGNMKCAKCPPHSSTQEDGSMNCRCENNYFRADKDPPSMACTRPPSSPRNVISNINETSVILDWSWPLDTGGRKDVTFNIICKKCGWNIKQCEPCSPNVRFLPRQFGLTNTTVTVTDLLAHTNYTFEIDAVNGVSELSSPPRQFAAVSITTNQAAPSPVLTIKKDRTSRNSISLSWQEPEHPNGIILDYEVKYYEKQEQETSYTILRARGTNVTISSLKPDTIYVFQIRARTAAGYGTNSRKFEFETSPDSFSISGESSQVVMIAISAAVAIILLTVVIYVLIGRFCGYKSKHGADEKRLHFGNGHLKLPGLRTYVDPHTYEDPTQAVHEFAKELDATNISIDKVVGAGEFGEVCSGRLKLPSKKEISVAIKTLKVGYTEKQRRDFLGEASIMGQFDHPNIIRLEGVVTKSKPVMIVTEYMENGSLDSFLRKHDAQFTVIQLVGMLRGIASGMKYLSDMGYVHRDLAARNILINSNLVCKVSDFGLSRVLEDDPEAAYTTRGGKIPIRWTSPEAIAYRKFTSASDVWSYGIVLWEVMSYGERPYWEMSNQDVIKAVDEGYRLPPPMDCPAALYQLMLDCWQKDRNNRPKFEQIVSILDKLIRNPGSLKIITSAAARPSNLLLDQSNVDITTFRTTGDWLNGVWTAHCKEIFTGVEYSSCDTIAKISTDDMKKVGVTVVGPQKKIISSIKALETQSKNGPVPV
# [2] = molecular target: T2, Ephrin type-B receptor 1 (Homo sapiens) (UniProt P54762); details: at 1 µM
# T2 sequence (whole entry): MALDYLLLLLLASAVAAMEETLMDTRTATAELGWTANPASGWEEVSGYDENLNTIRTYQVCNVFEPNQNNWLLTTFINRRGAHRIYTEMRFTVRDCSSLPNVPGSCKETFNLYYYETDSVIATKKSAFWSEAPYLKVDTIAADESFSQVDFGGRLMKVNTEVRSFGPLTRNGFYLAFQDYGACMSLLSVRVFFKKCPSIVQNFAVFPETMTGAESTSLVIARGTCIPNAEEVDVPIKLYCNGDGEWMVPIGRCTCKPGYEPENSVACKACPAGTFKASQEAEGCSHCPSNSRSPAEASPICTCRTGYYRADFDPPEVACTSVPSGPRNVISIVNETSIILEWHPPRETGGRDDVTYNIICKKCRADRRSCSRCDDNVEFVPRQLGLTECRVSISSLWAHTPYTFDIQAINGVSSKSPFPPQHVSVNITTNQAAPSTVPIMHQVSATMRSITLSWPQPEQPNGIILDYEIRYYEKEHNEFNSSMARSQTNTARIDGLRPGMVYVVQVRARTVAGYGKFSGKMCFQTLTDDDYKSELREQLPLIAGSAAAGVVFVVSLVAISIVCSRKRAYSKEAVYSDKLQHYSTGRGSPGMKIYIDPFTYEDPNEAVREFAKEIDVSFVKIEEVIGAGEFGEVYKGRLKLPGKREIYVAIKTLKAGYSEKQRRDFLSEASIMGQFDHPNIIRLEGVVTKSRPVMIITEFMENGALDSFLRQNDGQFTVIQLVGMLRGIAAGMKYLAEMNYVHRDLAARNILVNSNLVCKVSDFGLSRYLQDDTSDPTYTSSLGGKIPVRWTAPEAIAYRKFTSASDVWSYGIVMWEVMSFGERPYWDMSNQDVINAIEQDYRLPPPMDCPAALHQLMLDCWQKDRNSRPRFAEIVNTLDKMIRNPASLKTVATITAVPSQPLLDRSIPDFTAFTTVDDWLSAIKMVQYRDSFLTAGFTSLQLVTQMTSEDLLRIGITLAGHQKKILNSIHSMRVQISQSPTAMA
# [3] = molecular target: T2, Ephrin type-B receptor 1 (Homo sapiens); details: at 10 µM
# [4] = molecular target: T3, Ephrin type-B receptor 2 (Homo sapiens) (UniProt P29323); details: at 1 µM
# T3 sequence (whole entry): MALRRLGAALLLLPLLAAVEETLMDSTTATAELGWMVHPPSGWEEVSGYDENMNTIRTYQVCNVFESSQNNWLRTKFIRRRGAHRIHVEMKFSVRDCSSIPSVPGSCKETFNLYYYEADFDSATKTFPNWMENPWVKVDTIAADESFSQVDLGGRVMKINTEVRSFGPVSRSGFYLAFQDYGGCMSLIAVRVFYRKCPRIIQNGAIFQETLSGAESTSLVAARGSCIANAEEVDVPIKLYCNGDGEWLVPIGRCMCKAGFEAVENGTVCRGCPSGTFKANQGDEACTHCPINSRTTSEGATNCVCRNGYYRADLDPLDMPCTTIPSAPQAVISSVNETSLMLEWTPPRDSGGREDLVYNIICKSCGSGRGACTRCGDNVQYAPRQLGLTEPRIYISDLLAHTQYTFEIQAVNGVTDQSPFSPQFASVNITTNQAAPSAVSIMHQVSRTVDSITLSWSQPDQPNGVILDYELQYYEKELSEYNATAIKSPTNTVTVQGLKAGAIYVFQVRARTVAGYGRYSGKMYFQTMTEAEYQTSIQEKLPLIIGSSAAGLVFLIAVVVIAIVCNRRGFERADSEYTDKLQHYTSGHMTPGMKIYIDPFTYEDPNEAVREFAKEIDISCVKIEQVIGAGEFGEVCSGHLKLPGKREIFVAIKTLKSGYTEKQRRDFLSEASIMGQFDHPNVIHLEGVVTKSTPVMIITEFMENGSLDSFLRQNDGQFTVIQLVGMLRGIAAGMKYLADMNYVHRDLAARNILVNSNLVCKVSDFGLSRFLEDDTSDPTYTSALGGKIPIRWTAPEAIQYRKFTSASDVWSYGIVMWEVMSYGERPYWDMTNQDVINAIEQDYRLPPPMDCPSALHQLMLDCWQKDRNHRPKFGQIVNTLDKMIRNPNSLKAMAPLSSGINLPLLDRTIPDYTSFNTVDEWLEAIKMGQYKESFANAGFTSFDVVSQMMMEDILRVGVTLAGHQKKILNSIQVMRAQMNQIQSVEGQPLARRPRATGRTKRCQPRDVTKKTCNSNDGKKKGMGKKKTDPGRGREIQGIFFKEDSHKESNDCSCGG
# [5] = molecular target: T3, Ephrin type-B receptor 2 (Homo sapiens); details: at 10 µM
# [6] = molecular target: T4, Ephrin type-B receptor 3 (Homo sapiens) (UniProt P54753); details: at 1 µM
# T4 sequence (whole entry): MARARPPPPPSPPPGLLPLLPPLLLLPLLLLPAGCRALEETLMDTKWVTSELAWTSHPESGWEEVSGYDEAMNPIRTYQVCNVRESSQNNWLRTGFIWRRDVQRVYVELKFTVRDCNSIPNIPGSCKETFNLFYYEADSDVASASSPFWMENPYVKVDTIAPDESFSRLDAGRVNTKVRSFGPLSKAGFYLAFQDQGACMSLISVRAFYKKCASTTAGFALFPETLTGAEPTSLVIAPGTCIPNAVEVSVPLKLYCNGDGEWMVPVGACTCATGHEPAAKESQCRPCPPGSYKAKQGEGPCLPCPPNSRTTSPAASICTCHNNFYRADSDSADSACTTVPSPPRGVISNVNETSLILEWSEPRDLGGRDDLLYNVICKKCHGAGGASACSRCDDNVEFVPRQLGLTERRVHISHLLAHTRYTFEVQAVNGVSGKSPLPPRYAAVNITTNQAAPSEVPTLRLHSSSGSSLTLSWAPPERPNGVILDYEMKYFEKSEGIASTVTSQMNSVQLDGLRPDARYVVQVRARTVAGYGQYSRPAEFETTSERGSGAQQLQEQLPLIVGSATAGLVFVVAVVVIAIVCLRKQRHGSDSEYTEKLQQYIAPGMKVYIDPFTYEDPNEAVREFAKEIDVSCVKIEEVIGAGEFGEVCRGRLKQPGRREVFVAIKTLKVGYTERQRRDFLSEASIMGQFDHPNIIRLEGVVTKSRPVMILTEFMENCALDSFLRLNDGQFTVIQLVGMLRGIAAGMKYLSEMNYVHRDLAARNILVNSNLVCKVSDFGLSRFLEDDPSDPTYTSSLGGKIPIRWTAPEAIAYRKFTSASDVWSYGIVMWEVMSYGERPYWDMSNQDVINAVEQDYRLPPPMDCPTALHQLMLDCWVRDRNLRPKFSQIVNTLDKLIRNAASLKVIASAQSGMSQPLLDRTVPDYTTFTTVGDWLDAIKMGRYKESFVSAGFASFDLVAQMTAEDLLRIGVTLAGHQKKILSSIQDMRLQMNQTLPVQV
# [7] = molecular target: T4, Ephrin type-B receptor 3 (Homo sapiens); details: at 10 µM
# [8] = molecular target: T5, Ephrin type-B receptor 4 (Homo sapiens) (UniProt P54760); details: at 1 µM
# T5 sequence (whole entry): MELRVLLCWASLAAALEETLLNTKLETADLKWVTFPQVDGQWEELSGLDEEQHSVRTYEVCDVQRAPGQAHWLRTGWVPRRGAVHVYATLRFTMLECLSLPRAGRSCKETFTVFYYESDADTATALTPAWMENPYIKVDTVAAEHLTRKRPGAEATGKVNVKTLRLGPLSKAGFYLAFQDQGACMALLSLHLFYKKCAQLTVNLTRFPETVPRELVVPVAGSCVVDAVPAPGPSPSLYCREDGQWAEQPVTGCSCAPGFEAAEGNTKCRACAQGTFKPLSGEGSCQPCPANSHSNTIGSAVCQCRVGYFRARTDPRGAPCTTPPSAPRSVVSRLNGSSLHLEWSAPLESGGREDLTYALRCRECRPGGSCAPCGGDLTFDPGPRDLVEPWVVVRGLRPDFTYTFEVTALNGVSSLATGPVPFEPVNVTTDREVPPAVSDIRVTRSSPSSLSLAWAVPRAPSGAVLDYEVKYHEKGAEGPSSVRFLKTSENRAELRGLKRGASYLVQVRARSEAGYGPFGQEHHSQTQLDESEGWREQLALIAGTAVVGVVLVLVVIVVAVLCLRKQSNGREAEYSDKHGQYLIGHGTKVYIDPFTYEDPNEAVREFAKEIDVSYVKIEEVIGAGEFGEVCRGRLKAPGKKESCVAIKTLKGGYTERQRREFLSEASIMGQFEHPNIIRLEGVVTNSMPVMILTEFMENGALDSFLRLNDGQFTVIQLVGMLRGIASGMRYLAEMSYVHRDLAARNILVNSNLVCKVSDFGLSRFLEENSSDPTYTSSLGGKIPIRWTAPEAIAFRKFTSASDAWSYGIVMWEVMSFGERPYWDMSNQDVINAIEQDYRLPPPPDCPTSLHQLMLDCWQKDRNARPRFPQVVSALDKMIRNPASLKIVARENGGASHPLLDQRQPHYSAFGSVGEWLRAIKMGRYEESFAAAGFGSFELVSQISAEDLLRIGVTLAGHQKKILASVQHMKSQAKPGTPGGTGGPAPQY
# [9] = molecular target: T5, Ephrin type-B receptor 4 (Homo sapiens); details: at 10 µM
# [10] = molecular target: Receptor tyrosine-protein kinase erbB-4 (Homo sapiens) (UniProt Q15303); details: at 1 µM
# [11] = molecular target: Receptor tyrosine-protein kinase erbB-4 (Homo sapiens) (UniProt Q15303); details: at 10 µM
# [12] = molecular target: Ephrin type-A receptor 5 (Homo sapiens) (UniProt P54756); details: at 1 µM
# [13] = molecular target: Ephrin type-A receptor 5 (Homo sapiens) (UniProt P54756); details: at 10 µM
# [14] = molecular target: Ephrin type-A receptor 7 (Homo sapiens) (UniProt Q15375); details: at 1 µM
# [15] = molecular target: Ephrin type-A receptor 7 (Homo sapiens) (UniProt Q15375); details: at 10 µM
# [16] = molecular target: T6, Ephrin type-A receptor 8 (Homo sapiens) (UniProt P29322); details: at 10 µM
# T6 sequence (whole entry): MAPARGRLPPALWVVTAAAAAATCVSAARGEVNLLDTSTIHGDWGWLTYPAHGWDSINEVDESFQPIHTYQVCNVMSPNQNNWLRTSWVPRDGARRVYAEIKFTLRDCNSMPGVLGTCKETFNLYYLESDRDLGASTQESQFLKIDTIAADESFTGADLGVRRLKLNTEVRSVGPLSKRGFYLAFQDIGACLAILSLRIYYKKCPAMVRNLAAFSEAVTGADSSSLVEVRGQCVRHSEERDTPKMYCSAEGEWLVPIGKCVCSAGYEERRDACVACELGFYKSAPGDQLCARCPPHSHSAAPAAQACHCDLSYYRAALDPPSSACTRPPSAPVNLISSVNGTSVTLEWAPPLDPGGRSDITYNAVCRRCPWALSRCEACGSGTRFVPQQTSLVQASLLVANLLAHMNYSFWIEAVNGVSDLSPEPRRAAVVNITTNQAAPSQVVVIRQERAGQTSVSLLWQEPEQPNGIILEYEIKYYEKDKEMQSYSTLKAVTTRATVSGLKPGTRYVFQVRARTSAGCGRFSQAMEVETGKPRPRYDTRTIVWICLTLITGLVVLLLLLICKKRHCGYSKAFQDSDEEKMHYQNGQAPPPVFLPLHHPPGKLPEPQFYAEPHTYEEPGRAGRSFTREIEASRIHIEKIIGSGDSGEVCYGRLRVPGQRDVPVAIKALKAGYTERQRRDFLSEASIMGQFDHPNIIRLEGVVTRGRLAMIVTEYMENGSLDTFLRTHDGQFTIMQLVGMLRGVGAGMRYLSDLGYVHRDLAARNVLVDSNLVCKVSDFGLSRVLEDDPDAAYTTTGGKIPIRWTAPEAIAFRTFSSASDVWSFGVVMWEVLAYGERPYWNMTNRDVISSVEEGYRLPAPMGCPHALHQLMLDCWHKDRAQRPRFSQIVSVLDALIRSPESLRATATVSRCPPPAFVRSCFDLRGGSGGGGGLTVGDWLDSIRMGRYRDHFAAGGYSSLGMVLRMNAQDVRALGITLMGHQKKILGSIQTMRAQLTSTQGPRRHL
# [17] = molecular target: Focal adhesion kinase 1 (Homo sapiens) (UniProt Q05397); details: at 1 µM
# Sequence of Focal adhesion kinase 1 (Homo sapiens) (Q05397 2-1052 limits assumed): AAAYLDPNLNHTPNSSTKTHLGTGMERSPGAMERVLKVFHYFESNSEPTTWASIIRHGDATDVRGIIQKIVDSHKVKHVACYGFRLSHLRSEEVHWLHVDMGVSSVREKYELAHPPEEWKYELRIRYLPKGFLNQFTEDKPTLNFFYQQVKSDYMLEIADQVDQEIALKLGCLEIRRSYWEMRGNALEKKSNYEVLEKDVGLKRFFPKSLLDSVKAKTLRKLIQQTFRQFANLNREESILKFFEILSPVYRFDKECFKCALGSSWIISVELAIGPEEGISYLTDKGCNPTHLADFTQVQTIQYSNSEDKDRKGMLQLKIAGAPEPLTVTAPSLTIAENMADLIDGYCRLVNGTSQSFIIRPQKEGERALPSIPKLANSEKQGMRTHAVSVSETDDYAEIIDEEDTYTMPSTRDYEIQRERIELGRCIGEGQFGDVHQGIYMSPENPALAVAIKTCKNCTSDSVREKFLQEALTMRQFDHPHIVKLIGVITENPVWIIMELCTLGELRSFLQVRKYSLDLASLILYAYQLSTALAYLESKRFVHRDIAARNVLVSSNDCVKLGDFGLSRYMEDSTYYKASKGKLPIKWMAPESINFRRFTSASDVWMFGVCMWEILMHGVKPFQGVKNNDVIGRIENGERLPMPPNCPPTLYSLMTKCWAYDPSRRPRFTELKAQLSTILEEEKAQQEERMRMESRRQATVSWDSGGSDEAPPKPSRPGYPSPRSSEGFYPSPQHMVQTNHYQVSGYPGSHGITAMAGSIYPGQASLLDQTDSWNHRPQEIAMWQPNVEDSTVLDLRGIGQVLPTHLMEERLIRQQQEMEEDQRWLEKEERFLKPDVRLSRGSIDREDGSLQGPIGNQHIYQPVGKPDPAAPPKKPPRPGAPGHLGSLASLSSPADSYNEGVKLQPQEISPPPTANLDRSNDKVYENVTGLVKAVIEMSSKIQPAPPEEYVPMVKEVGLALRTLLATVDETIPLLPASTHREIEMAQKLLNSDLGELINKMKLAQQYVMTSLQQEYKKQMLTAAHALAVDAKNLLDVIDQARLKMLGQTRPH
# Sequence of Receptor tyrosine-protein kinase erbB-4 (Homo sapiens) (Q15303 whole entry): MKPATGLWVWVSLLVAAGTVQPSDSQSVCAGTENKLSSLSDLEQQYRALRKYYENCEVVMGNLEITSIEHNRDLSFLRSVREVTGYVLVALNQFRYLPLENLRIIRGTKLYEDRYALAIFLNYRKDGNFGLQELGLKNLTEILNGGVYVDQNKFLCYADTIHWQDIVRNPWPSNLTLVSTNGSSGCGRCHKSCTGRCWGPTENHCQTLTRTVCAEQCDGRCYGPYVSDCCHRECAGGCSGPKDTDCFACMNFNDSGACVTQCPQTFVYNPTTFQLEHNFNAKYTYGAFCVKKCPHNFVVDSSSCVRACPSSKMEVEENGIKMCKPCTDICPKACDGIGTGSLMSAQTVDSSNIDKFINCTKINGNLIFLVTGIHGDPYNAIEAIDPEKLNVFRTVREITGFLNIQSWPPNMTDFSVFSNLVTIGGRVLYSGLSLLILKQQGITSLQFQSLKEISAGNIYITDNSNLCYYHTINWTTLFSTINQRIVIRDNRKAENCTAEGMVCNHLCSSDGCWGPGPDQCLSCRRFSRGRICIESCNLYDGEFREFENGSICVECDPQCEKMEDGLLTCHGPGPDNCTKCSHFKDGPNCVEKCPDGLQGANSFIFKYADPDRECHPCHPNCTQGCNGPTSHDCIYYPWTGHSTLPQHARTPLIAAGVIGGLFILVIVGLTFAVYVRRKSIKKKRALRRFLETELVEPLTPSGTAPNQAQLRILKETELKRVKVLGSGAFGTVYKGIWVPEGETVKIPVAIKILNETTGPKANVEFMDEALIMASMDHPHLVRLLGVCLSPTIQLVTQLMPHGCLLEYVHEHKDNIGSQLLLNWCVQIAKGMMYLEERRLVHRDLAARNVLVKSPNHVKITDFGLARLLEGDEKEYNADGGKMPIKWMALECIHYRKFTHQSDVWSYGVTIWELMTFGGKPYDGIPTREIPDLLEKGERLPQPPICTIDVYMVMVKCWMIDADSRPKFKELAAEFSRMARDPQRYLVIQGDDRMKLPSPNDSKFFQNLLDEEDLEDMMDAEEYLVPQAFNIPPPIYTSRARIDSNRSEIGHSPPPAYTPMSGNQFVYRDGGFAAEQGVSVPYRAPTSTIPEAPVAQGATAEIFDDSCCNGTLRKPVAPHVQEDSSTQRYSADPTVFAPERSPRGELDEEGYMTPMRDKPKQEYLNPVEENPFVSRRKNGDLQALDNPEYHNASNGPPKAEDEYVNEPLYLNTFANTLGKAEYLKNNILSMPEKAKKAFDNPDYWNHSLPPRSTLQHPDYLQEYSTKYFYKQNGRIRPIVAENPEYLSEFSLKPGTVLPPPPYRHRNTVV
# Sequence of Ephrin type-A receptor 5 (Homo sapiens) (P54756 whole entry): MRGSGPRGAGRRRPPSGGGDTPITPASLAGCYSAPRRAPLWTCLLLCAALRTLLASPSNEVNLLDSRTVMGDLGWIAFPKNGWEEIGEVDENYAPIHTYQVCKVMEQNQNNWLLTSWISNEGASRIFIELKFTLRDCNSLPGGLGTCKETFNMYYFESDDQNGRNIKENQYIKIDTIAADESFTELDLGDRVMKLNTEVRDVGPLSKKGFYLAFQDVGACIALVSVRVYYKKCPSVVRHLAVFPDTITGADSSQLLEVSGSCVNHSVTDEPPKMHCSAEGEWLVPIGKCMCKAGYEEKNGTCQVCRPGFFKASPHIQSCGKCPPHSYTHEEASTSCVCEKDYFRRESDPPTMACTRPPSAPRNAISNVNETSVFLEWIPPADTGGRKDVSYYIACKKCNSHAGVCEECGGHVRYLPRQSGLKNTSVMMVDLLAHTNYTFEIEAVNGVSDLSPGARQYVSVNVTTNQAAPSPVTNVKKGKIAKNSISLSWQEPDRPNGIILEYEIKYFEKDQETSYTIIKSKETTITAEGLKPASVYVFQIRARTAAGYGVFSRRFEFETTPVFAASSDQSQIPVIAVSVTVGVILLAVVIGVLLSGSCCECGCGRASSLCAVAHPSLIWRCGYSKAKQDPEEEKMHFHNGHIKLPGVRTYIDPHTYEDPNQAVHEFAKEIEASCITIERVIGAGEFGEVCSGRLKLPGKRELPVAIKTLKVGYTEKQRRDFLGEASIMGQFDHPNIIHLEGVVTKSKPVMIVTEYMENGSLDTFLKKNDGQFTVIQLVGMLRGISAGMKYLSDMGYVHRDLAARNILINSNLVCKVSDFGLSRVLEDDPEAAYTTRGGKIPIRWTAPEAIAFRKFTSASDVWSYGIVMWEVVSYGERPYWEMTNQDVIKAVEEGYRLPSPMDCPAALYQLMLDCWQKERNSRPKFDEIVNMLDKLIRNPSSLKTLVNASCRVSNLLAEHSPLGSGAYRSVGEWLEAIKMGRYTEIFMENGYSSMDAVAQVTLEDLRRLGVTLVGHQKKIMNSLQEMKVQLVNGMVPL
# Sequence of Ephrin type-A receptor 7 (Homo sapiens) (Q15375 28-998 limits assumed): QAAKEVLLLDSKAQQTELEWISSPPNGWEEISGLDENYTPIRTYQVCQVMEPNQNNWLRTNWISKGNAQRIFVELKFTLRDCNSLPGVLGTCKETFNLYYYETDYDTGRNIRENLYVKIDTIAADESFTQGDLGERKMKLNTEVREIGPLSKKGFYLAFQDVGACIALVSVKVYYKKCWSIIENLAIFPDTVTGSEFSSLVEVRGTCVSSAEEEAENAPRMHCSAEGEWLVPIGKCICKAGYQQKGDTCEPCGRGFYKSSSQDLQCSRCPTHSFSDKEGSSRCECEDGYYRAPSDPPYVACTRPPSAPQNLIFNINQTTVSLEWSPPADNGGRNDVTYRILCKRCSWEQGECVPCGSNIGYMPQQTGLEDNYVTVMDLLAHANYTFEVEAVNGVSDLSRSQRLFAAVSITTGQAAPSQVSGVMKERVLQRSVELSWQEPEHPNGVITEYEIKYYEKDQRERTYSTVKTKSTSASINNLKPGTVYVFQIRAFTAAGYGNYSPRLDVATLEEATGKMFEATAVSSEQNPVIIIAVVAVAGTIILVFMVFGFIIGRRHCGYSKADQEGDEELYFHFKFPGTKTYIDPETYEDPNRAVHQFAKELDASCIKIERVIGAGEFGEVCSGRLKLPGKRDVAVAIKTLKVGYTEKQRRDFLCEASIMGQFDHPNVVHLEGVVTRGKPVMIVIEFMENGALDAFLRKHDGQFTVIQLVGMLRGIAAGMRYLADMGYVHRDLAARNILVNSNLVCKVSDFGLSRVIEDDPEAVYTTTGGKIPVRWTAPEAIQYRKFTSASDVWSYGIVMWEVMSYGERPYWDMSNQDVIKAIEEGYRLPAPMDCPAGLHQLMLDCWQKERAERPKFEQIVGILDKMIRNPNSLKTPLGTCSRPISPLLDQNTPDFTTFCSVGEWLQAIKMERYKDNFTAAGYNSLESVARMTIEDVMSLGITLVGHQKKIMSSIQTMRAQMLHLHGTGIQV
SMILES,residual activity [1] [%],residual activity [2] [%],residual activity [3] [%],residual activity [4] [%],residual activity [5] [%],residual activity [6],residual activity [7] [%],residual activity [8] [%],residual activity [9] [%],residual activity [10] [%],residual activity [11] [%],residual activity [12] [%],residual activity [13] [%],residual activity [14] [%],residual activity [15] [%],residual activity [16] [%],residual activity [17] [%]
NC(=O)c1ccc(-c2nc(-c3ccc4c(c3)OCCO4)c(-c3ccccn3)[nH]2)cc1,94,93,85,96,24,117% (inactive),98,85,41,89,59,,,,,,
O=C(c1cc2cc(O)ccc2[nH]1)c1cc2cc(O)ccc2[nH]1,,,28,,24,,126,72,13,73,63,78,32,83,66,73,112
